The values below come from paper PMC12820563, “FoxP3 forms a head-to-head dimer in vivo and stabilizes its multimerization on adjacent microsatellites”.

In all, about 16,000 sequences were measured (“rpm ratio (pull-down/input)”: median about 0.5, highest 2% from about 5.5 on). This is one part of a sample in which the highest values are shown more often than they occur.

The assay concerns the target T1, MBP-FoxP3dN (Mus musculus, UniProt Q99JB6 188-423).
T1 sequence: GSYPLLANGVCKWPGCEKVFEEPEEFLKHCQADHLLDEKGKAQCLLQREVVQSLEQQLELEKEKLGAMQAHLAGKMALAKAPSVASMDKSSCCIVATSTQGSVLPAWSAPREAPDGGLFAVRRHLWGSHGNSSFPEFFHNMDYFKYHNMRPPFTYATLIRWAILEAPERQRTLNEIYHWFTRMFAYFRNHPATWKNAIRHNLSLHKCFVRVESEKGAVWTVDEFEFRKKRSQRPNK
In words: PD-seq (MBP pull-down with sequencing); 20 mM Tris-HCl pH 7.5, 100 mM NaCl, 1.5 mM MgCl2, 0.4 uM protein, 0.1 uM dsDNA library, 30 min, room temperature, amylose pull-down; high values mean tight binding. The note with it: protein: recombinant; tags: His6-MBP; chain copies: 2; dsDNA, one strand shown. The gist of the method: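 The N-terminus-lacking fragment of mouse FoxP3 or FoxP1 carried a His6-MBP tag and was expressed in E. coli. At 0.4 µM it was incubated with 0.1 µM Klenow-filled degenerate double-stranded DNA library for 30 min at room temperature in Tris pH 7.5 buffer with NaCl and MgCl2, and complexes were caught on amylose resin, washed three times, released with proteinase K, PCR-barcoded and Illumina-sequenced. Binding is reads-per-million enrichment of pull-down over input with replicates pooled.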
As to “GATGATTGTTCTCCCAGCTGATGAATTCTAGACCTCGAGTAAACAAATTTTCCTAATCTTTCTGTTCAAGCGCCATCTAC”, the binding signal is 0.236 RPM ratio (pull-down/input).

Consider “GATGATTGTTCTCCCAGCTGATGAATTGCATGTGTCGAGTAAACAAATTTTCCTAATCTTTCTGTTCAAGCGCCATCTAC”, for which the binding signal was 2.29 RPM ratio (pull-down/input).

Consider “GATGATTGTTCTCCCAGCTGATGAATTACACAACTCGAGTAAACAAATTTTCCTAATCTTTCTGTTCAAGCGCCATCTAC”, for which the binding signal was 0.854 RPM ratio (pull-down/input).

On to “GATGATTGTTCTCCCAGCTGATGAATTTTATGTATCGAGTAAACAAATTTTCCTAATCTTTCTGTTCAAGCGCCATCTAC”, for which the binding signal is 3.53 RPM ratio (pull-down/input).

With “GATGATTGTTCTCCCAGCTGATGAATTAATGAGATCGAGTAAACAAATTTTCCTAATCTTTCTGTTCAAGCGCCATCTAC”, the binding signal was 0.246 RPM ratio (pull-down/input).

For “GATGATTGTTCTCCCAGCTGATGAATTACCGTTATCGAGTAAACAAATTTTCCTAATCTTTCTGTTCAAGCGCCATCTAC”, the binding signal is 0.764 RPM ratio (pull-down/input).

Turning to “GATGATTGTTCTCCCAGCTGATGAATTTGTCTATTCGAGTAAACAAATTTTCCTAATCTTTCTGTTCAAGCGCCATCTAC”, the binding signal is 5.7 RPM ratio (pull-down/input).

As to “GATGATTGTTCTCCCAGCTGATGAATTTCGCAGCTCGAGTAAACAAATTTTCCTAATCTTTCTGTTCAAGCGCCATCTAC”, the binding signal is 2.01 RPM ratio (pull-down/input).

“GATGATTGTTCTCCCAGCTGATGAATTTATATTGTCGAGTAAACAAATTTTCCTAATCTTTCTGTTCAAGCGCCATCTAC”: the binding signal is 2.37 RPM ratio (pull-down/input).

For “GATGATTGTTCTCCCAGCTGATGAATTGGGGCATTCGAGTAAACAAATTTTCCTAATCTTTCTGTTCAAGCGCCATCTAC”, the binding signal is 4.3 RPM ratio (pull-down/input).

Turning to “GATGATTGTTCTCCCAGCTGATGAATTAAGCCGATCGAGTAAACAAATTTTCCTAATCTTTCTGTTCAAGCGCCATCTAC”, the binding signal was 0.427 RPM ratio (pull-down/input).

Turning to “GATGATTGTTCTCCCAGCTGATGAATTCAAGTTTTCGAGTAAACAAATTTTCCTAATCTTTCTGTTCAAGCGCCATCTAC”, the binding signal is 0.454 RPM ratio (pull-down/input).

For the sequence “GATGATTGTTCTCCCAGCTGATGAATTTATCTCCTCGAGTAAACAAATTTTCCTAATCTTTCTGTTCAAGCGCCATCTAC”, the binding signal was 0.631 RPM ratio (pull-down/input).

Take “GATGATTGTTCTCCCAGCTGATGAATTAACTGTTTCGAGTAAACAAATTTTCCTAATCTTTCTGTTCAAGCGCCATCTAC”: the binding signal was 0.641 RPM ratio (pull-down/input).

With “GATGATTGTTCTCCCAGCTGATGAATTCTCTGCATCGAGTAAACAAATTTTCCTAATCTTTCTGTTCAAGCGCCATCTAC”, the binding signal is 0.793 RPM ratio (pull-down/input).

Turning to “GATGATTGTTCTCCCAGCTGATGAATTCGAGATATCGAGTAAACAAATTTTCCTAATCTTTCTGTTCAAGCGCCATCTAC”, the binding signal was 0.404 RPM ratio (pull-down/input).

“GATGATTGTTCTCCCAGCTGATGAATTGTGCAACTCGAGTAAACAAATTTTCCTAATCTTTCTGTTCAAGCGCCATCTAC”: the binding signal was 6.92 RPM ratio (pull-down/input).

On to “GATGATTGTTCTCCCAGCTGATGAATTGTTTTCCTCGAGTAAACAAATTTTCCTAATCTTTCTGTTCAAGCGCCATCTAC”, for which the binding signal was 4.78 RPM ratio (pull-down/input).

Turning to “GATGATTGTTCTCCCAGCTGATGAATTTAGCTGTTCGAGTAAACAAATTTTCCTAATCTTTCTGTTCAAGCGCCATCTAC”, the binding signal is 1.7 RPM ratio (pull-down/input).

As for “GATGATTGTTCTCCCAGCTGATGAATTTGCCTCCTCGAGTAAACAAATTTTCCTAATCTTTCTGTTCAAGCGCCATCTAC”, the binding signal is 2.37 RPM ratio (pull-down/input).

Consider “GATGATTGTTCTCCCAGCTGATGAATTAGTTATGTCGAGTAAACAAATTTTCCTAATCTTTCTGTTCAAGCGCCATCTAC”, for which the binding signal is 3.79 RPM ratio (pull-down/input).

“GATGATTGTTCTCCCAGCTGATGAATTCGAGTTATCGAGTAAACAAATTTTCCTAATCTTTCTGTTCAAGCGCCATCTAC”: the binding signal was 0.746 RPM ratio (pull-down/input).

As to “GATGATTGTTCTCCCAGCTGATGAATTGGTTGCATCGAGTAAACAAATTTTCCTAATCTTTCTGTTCAAGCGCCATCTAC”, the binding signal is 2.53 RPM ratio (pull-down/input).

As for “GATGATTGTTCTCCCAGCTGATGAATTCTTGACTTCGAGTAAACAAATTTTCCTAATCTTTCTGTTCAAGCGCCATCTAC”, the binding signal is 0.38 RPM ratio (pull-down/input).
